How the values were obtained:
Experiment in all cases: DAPPL (digital affinity profiling via proximity ligation, sequencing); 10 mM Tris-HCl pH 7.5, 50 mM NaCl, 1 mM DTT, 4% glycerol, room temperature, 30 min; GST-TFs on glutathione beads, 16-mer random dsDNA library, 0.1% formaldehyde crosslink after washing; high values mean tight binding
[1] = target: T1, FLI1 (Homo sapiens, UniProt Q01543 1-452); conditions: protein: recombinant; tags: N-terminal GST; dsDNA, one strand shown
T1 sequence: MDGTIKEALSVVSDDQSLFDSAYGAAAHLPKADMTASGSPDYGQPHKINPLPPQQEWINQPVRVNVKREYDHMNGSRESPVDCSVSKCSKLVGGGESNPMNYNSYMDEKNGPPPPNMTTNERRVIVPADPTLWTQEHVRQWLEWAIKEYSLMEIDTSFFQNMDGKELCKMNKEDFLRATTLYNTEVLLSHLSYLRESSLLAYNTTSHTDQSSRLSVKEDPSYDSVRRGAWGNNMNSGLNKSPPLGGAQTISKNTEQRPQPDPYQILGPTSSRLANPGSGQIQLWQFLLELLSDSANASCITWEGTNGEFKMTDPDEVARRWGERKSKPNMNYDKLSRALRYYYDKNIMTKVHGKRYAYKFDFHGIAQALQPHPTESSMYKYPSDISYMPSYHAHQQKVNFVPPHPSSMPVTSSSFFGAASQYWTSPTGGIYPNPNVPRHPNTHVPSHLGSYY
How it was run: (§1)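 After expression in yeast as GST fusions, human transcription factors were bound to glutathione beads, DNA-barcoded and mixed with a tag-only sample. The pools were incubated with 200 nmole of a 16-mer random double-stranded DNA library in Tris/NaCl/DTT/glycerol buffer (30 min, room temperature), washed and crosslinked with 0.1% formaldehyde. Proximity ligation with BsaI/T4 ligase ran for 1 h at 37 °C, before PCR amplification and sequencing on an Illumina NextSeq500. Binding signal is a hexamer's read frequency for a factor divided by its frequency for the tag-only sample.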

[2] = target: T2, ELK1 (Homo sapiens, UniProt P19419 1-428); conditions: protein: recombinant; tags: N-terminal GST; dsDNA, one strand shown
T2 sequence: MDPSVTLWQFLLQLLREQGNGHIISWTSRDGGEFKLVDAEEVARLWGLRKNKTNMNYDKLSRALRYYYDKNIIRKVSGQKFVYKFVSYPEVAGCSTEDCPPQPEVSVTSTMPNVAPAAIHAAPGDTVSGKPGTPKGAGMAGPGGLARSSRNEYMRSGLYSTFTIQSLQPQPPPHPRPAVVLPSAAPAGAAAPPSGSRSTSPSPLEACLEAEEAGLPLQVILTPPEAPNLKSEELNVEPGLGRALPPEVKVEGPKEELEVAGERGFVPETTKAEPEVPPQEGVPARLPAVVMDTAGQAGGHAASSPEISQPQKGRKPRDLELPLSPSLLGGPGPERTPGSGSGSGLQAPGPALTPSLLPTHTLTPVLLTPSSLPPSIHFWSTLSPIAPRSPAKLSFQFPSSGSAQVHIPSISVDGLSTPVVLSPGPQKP
How it was run: as §1

[3] = target: T3, GABPA (Homo sapiens, UniProt Q06546 1-454); conditions: protein: recombinant; tags: N-terminal GST; dsDNA, one strand shown
T3 sequence: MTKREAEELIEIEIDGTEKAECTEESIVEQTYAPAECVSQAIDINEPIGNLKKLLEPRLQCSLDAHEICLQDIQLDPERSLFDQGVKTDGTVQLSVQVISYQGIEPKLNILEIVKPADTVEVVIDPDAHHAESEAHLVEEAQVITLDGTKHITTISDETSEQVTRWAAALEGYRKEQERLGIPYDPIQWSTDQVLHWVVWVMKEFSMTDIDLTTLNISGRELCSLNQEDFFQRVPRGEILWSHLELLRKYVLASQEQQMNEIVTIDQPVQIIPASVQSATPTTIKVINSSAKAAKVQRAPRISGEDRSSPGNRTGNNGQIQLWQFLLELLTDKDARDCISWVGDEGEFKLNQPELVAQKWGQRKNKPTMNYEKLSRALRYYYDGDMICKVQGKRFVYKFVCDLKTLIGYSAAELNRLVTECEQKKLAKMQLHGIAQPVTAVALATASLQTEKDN
How it was run: as §1

[4] = target: T4, ERG (Homo sapiens, UniProt P11308 1-479); conditions: protein: recombinant; tags: N-terminal GST; dsDNA, one strand shown
T4 sequence: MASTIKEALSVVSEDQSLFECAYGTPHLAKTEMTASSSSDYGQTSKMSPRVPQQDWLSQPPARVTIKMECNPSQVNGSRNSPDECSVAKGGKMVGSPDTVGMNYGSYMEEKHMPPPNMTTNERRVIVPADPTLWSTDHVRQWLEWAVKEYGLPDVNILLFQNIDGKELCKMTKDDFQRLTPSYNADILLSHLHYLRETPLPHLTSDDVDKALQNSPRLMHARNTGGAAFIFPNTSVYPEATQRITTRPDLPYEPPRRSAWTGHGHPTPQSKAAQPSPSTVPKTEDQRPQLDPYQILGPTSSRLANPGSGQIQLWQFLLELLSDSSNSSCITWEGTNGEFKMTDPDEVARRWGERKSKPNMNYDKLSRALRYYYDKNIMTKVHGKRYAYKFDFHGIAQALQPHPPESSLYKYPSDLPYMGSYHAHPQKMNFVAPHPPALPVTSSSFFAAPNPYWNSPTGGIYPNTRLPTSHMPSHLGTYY
How it was run: as §1

[5] = target: ELF1 (Homo sapiens, UniProt P32519 1-619); conditions: protein: recombinant; tags: N-terminal GST; dsDNA, one strand shown
How it was run: as §1

[6] = target: T5, EHF (Homo sapiens, UniProt Q9NZC4 1-300); conditions: protein: recombinant; tags: N-terminal GST; dsDNA, one strand shown
T5 sequence: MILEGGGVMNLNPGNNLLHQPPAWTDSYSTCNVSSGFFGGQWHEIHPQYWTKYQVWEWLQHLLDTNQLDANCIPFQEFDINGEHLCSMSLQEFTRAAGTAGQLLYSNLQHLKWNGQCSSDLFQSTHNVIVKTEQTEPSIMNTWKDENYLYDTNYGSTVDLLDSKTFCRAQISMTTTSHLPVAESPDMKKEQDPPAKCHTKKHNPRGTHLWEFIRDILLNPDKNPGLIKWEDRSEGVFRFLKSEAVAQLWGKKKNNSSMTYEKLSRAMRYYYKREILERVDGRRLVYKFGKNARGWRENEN
How it was run: as §1

[7] = target: SPI1 (Homo sapiens, UniProt P17947 1-270); conditions: protein: recombinant; tags: N-terminal GST; dsDNA, one strand shown
How it was run: as §1

[8] = target: SPIB (Homo sapiens, UniProt Q01892 1-262); conditions: protein: recombinant; tags: N-terminal GST; dsDNA, one strand shown
How it was run: as §1

[9] = target: T6, ELK3 (Homo sapiens, UniProt P41970 1-407); conditions: protein: recombinant; tags: N-terminal GST; dsDNA, one strand shown
T6 sequence: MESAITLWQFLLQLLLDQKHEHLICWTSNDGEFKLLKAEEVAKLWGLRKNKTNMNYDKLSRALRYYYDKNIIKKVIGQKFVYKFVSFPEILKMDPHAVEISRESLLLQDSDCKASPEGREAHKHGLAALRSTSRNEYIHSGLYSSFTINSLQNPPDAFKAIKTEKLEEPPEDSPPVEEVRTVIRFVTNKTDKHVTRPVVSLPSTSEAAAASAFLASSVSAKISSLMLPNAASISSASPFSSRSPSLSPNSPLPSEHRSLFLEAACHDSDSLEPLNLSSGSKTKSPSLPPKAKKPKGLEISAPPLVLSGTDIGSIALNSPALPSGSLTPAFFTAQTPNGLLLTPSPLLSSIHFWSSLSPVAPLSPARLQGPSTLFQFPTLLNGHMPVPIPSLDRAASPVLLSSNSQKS
How it was run: as §1

[10] = target: T7, FEV (Homo sapiens, UniProt Q99581 1-238); conditions: protein: recombinant; tags: N-terminal GST; dsDNA, one strand shown
T7 sequence: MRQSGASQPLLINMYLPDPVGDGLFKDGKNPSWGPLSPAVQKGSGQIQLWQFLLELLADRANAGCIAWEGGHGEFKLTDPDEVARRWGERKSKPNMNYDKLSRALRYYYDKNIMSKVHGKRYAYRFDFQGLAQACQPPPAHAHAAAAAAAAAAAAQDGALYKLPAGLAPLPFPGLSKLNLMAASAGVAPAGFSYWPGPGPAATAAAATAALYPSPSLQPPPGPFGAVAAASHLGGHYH
How it was run: as §1

[11] = target: ETV5 (Homo sapiens, UniProt P41161 1-510); conditions: protein: recombinant; tags: N-terminal GST; dsDNA, one strand shown
How it was run: as §1

[12] = target: HSF1 (Homo sapiens, UniProt Q00613 1-529); conditions: protein: recombinant; tags: N-terminal GST; chain copies: 3; dsDNA, one strand shown
How it was run: as §1

[13] = target: T8, SPIC (Homo sapiens, UniProt Q8N5J4 1-248); conditions: protein: recombinant; tags: N-terminal GST; dsDNA, one strand shown
T8 sequence: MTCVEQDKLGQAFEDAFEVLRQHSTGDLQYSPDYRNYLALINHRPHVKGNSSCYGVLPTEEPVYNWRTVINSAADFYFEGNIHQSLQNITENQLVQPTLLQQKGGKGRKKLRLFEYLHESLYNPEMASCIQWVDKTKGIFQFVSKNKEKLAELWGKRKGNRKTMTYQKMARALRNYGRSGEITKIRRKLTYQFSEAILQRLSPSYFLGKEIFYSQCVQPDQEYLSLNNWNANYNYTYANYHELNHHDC
How it was run: as §1

[14] = target: ELF4 (Homo sapiens, UniProt Q99607 1-663); conditions: protein: recombinant; tags: N-terminal GST; dsDNA, one strand shown
How it was run: as §1

[15] = target: T9, ELK4 (Homo sapiens, UniProt P28324-2 1-405); conditions: protein: recombinant; tags: N-terminal GST; dsDNA, one strand shown
T9 sequence: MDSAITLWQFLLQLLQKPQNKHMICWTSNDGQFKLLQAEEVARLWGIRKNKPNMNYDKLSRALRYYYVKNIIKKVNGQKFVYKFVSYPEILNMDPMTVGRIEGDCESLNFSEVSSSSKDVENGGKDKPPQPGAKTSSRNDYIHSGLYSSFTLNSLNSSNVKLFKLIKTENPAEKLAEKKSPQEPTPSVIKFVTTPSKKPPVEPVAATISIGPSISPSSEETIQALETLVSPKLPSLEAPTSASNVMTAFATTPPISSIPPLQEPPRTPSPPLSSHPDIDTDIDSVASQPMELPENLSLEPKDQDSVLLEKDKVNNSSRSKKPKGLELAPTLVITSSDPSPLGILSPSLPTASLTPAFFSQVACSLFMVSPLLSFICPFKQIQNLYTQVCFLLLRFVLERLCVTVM
How it was run: as §1

[16] = target: T10, ETV2 (Homo sapiens, UniProt O00321 1-342); conditions: protein: recombinant; tags: N-terminal GST; dsDNA, one strand shown
T10 sequence: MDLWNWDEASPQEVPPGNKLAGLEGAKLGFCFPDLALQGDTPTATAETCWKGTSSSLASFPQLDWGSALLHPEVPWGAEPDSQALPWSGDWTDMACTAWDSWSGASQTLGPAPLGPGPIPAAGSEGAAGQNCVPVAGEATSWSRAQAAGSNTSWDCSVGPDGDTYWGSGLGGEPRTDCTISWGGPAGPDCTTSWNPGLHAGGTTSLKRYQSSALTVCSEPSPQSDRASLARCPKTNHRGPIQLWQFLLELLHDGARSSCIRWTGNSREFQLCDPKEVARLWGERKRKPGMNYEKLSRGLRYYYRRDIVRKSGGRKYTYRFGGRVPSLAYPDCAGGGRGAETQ
How it was run: as §1

[17] = target: T11, ELF3 (Homo sapiens, UniProt P78545 1-371); conditions: protein: recombinant; tags: N-terminal GST; dsDNA, one strand shown
T11 sequence: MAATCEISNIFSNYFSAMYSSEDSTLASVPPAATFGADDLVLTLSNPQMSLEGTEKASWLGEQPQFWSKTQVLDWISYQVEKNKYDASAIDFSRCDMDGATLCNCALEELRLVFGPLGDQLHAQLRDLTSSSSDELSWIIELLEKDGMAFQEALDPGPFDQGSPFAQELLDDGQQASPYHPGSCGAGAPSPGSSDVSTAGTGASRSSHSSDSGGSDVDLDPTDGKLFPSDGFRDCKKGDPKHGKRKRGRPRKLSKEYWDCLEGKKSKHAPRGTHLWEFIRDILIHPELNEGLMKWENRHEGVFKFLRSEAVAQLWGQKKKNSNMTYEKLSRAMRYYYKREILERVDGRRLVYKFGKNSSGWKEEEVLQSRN
How it was run: as §1

[18] = target: CRX (Homo sapiens, UniProt O43186 1-299); conditions: protein: recombinant; tags: N-terminal GST; dsDNA, one strand shown
How it was run: as §1

[19] = target: ETV1 (Homo sapiens, UniProt P50549 1-477); conditions: protein: recombinant; tags: N-terminal GST; dsDNA, one strand shown
How it was run: as §1

Chain of SPIB (Q01892 whole entry): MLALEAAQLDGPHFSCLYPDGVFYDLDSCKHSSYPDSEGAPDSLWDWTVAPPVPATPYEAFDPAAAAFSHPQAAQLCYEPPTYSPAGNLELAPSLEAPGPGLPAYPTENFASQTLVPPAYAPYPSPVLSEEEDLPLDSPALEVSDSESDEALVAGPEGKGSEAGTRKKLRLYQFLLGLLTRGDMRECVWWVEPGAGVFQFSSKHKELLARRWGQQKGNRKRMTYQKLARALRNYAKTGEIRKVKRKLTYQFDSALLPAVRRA
Chain of ELF1 (P32519 whole entry): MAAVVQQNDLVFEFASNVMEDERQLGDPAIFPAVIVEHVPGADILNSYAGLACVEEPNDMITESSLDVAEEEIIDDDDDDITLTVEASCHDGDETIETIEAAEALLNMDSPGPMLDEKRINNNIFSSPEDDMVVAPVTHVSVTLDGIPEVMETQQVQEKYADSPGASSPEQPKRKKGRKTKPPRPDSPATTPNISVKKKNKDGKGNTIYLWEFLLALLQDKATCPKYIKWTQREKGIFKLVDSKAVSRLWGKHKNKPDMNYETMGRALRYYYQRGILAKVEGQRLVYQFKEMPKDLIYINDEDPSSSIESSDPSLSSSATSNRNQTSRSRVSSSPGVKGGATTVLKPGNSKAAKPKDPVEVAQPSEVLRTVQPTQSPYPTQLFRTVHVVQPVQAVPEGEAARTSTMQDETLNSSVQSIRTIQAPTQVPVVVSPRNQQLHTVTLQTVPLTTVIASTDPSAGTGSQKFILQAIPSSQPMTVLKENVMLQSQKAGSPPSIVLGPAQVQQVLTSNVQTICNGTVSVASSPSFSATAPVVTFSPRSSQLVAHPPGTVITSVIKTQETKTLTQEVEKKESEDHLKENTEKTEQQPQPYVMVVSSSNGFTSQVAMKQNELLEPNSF
Chain of ETV5 (P41161 whole entry): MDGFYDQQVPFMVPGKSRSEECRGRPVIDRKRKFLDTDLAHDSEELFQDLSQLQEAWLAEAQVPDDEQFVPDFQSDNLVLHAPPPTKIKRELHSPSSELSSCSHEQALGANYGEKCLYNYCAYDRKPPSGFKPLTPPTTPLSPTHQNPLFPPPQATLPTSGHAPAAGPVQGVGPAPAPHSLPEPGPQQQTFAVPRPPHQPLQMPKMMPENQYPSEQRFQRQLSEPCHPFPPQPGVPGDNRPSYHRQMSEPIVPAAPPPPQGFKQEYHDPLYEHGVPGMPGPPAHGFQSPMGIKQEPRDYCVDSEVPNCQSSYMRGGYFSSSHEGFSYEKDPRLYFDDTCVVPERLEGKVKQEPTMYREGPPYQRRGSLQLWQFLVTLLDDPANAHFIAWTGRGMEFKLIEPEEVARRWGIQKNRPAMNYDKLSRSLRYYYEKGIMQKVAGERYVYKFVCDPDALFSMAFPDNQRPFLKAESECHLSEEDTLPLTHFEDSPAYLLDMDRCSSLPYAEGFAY
Chain of ETV1 (P50549 whole entry): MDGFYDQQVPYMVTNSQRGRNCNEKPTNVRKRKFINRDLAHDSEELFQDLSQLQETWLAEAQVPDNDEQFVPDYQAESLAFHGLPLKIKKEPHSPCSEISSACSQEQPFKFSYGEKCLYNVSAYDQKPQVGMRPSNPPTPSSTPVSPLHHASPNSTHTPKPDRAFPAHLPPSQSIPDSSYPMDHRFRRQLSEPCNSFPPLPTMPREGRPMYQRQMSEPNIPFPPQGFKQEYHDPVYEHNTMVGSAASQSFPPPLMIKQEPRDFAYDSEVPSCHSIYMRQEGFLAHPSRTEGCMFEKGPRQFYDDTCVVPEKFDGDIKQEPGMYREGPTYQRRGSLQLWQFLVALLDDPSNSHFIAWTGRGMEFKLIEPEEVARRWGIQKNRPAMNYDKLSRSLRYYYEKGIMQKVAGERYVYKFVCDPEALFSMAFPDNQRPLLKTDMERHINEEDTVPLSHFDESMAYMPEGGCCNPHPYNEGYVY
Chain of CRX (O43186 whole entry): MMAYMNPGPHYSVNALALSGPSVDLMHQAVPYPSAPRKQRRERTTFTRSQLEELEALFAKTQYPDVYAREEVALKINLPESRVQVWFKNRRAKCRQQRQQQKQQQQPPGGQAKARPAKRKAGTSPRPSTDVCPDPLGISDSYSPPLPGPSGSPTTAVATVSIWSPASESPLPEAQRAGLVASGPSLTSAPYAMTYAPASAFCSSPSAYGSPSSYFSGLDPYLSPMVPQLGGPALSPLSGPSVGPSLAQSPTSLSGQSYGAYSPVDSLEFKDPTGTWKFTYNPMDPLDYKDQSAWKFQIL
Chain of HSF1 (Q00613 whole entry): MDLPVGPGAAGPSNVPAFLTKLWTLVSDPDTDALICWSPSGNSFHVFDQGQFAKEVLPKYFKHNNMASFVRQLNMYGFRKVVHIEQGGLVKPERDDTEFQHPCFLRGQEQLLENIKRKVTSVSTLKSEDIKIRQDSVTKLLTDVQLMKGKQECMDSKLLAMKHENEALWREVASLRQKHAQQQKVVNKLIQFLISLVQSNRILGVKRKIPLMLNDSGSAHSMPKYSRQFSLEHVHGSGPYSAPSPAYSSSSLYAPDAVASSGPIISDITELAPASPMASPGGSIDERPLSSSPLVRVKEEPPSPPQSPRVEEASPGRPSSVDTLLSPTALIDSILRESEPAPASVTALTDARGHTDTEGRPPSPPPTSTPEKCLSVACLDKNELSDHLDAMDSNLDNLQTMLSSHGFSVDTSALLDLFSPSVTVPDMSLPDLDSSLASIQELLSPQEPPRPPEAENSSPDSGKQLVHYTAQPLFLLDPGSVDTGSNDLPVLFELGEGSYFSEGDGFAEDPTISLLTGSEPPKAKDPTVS
Chain of ELF4 (Q99607 whole entry): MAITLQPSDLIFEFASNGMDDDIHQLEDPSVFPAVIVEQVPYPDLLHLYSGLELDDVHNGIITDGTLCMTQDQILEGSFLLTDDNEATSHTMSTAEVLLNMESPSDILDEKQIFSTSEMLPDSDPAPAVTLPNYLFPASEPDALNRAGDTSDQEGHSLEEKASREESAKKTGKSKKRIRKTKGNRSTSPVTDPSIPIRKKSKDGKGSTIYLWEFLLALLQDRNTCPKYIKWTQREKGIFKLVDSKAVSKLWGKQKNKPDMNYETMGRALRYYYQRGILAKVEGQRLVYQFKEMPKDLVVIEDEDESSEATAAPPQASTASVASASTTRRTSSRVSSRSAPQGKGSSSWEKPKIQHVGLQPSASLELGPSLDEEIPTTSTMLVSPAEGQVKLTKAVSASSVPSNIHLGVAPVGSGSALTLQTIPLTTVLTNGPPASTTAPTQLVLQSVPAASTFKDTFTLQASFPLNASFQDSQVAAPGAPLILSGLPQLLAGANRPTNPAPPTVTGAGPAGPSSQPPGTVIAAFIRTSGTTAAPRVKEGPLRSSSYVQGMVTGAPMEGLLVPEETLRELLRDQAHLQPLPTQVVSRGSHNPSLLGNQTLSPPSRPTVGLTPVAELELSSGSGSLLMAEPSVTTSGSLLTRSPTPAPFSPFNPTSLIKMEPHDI

TCTTCT
binding signal [1]: 1.3 fold enrichment (6-mer frequency, TF over GST control)
binding signal [2]: 1.29 fold enrichment (6-mer frequency, TF over GST control)
binding signal [3]: 1.21 fold enrichment (6-mer frequency, TF over GST control)
binding signal [4]: 1.23 fold enrichment (6-mer frequency, TF over GST control)
binding signal [5]: 1.25 fold enrichment (6-mer frequency, TF over GST control)
binding signal [6]: 1.14 fold enrichment (6-mer frequency, TF over GST control)
binding signal [7]: 1.22 fold enrichment (6-mer frequency, TF over GST control)
binding signal [8]: 1.19 fold enrichment (6-mer frequency, TF over GST control)
binding signal [9]: 1.25 fold enrichment (6-mer frequency, TF over GST control)
binding signal [10]: 1.16 fold enrichment (6-mer frequency, TF over GST control)
binding signal [11]: 1.14 fold enrichment (6-mer frequency, TF over GST control)
binding signal [12]: 2.17 fold enrichment (6-mer frequency, TF over GST control)
binding signal [13]: 1.31 fold enrichment (6-mer frequency, TF over GST control)
binding signal [14]: 1.16 fold enrichment (6-mer frequency, TF over GST control)
binding signal [15]: 1.26 fold enrichment (6-mer frequency, TF over GST control)
binding signal [16]: 1.22 fold enrichment (6-mer frequency, TF over GST control)
binding signal [17]: 1.31 fold enrichment (6-mer frequency, TF over GST control)
binding signal [18]: 1.59 fold enrichment (6-mer frequency, TF over GST control)
binding signal [19]: 1.25 fold enrichment (6-mer frequency, TF over GST control)
